TLR9-MyD88 block – TLR9-MyD88 interaction inhibition; CHO BLA complementation TLR9-MyD88, CCF4 FRET ratio; inhibition, % at 4.98 µM; 340,000 compounds, 0.21% hits; AID 504734;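 active = inhibition above the mean over all tested compounds plus 3 SD, cut at about 21% in these data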;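 note: 0% = DMSO only wells and 100% = clavulanate BLA inhibitor control wells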
TLR4-MyD88 BLA – TLR4-MyD88 interaction inhibition in cells | O00206+Q99836 | HeLa CL3-4 TLR4/MyD88 BLA complementation, FRET ratio | inhibition, % at 8.4 µM | 200,000 compounds, 0.18% hits; in the data active = inhibition above about 25%;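 note: 0% = vehicle and 100% = reference inhibitor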
Target sequence (O00206 whole entry, looked up): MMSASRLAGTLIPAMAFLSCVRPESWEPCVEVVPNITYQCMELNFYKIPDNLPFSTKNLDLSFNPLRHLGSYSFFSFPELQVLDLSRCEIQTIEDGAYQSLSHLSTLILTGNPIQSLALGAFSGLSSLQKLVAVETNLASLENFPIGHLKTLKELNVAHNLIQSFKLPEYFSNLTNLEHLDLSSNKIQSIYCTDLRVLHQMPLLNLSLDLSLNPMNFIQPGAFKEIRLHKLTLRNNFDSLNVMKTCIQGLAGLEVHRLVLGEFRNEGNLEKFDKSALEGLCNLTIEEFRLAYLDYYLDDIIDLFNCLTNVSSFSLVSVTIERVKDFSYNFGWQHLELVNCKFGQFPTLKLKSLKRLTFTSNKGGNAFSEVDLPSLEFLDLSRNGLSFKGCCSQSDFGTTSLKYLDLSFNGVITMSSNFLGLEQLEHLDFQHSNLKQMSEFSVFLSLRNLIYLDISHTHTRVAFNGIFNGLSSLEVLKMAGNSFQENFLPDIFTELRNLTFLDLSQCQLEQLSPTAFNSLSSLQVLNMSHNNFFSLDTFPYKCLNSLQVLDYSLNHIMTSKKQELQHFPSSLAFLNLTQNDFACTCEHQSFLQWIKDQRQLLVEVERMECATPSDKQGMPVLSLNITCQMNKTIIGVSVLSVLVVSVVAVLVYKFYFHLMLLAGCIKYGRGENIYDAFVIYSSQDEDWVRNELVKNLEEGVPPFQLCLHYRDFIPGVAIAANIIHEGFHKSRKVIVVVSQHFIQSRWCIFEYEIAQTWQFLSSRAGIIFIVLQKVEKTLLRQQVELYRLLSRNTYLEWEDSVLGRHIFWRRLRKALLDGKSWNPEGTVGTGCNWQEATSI
Target sequence (Q99836 whole entry, looked up): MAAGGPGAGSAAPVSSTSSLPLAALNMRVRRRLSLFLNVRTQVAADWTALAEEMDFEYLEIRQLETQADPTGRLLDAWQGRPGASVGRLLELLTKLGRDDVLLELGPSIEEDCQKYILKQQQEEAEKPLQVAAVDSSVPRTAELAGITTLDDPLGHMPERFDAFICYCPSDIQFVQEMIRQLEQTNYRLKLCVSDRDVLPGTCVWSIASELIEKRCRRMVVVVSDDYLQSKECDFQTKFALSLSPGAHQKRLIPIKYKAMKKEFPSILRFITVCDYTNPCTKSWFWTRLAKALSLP
NOD2-RIPK2 inh – NOD2-RIPK2 protein interaction inhibition; CHO BLA complementation NOD2-RIPK2, CCF4 ratio; O43353; 360,000 compounds, 0.38% hits; AID 624267; inhibition, % at 4.98 µM; in the data active = inhibition above about 21%;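 note: 0% = vehicle only and 100% = reference blocker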
Myeloid diff 2 – promotes myeloid progenitor differentiation; ER-HoxA9 myeloid progenitors, lysozyme-GFP differentiation, flow cytometry; calls only at 10 µM; 360,000 compounds, 1% hits; AID 624256;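 active = normalized GFP-positive differentiation at or above the plate's own cutoff, the solvent-only control mean plus 3 SD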;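 note: cells exposed to compound for four days before flow analysis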
Myeloid diff – promotes myeloid progenitor differentiation. AID 651706. shares compounds with Myeloid diff 2. ER-HoxA9 myeloid progenitors, GFP/Mac1 double-positive flow. calls only. 2,300 compounds, 2% hits;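 active = share of green or green-and-red cells above 9 and 9% in run 1 or 4 and 3% in run 2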
GFP autofluor – flagged as fluorescent in myeloid differentiation counter-screen. shares compounds with Myeloid diff 2. ER-HoxA9 myeloid progenitors, no estrogen, GFP autofluorescence flow cytometry; vehicle wells 0%, positive control 100%. fluorescence response, % (concentration not given with the values). 2,300 compounds, 7.4% hits. AID 651707;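 active = over 5% cells positive for green fluorescent reporter, or over 2% positive for both it and APC stain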;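 note: range taken on the double positive population between DMSO and positive control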
* = called active by the depositor; i = inactive; ? = inconclusive; . = no result shown; + = active, no number. Compounds with a hit are over-represented: about 1.5% of the library has one in this group of screens.

SMILES | TLR9-MyD88 block | TLR4-MyD88 BLA | NOD2-RIPK2 inh | Myeloid diff 2 | Myeloid diff | GFP autofluor
CSc1nc(S(C)(=O)=O)nc2[nH]c(=O)[nH]c12 | -0.1 | . | -8.6 | i | . | .
O=C(Cc1ccccc1)N/N=C/c1ccc([N+](=O)[O-])s1 | 3.6 | -8.9 | 8.6 | + | i | 3.3
COc1ccc(-n2c(NC(=O)c3ccc(Br)o3)c(C#N)c3nc4ccccc4nc32)cc1 | . | -22.3 | . | . | . | .
COc1cc(S(=O)(=O)NCC2CCCO2)ccc1Br (stereo not given) | 0.5 | -9.3 | 0.2 | i | i | 0.3
COc1ccc(-c2nn3c(-c4cccc(C)c4)nnc3s2)cc1OC | -0.4 | 4.6 | -2.7 | i | i | 0.0
CC1=CC2C(C(O)CC3(C)C2CC(C)C32OCOC23COCO3)C2(C)C/C(=C\O)C(=O)C=C12 (stereo not given) | 6.8 | . | 6.1 | ? | . | .
CCCC/C=C/C(NC(=O)c1ccc(-c2ccccc2)cc1)c1ccccc1 (stereo not given) | -0.5 | . | 8.6 | i | . | .
O=S1(=O)N=C(N2CCN(Cc3ccccc3)CC2)c2ccccc21 | 0.0 | -10.9 | -2.8 | + | i | 0.0
O=S1(=O)CC(N2CC=CC2)CN1Cc1ccc(F)cc1 (stereo not given) | . | . | -2.5 | i | . | .
Cc1cccnc1C(NC(=O)C1CCN(Cc2ccc3ccccc3n2)CC1)c1ccc(Cl)cc1 (stereo not given) | . | . | -0.2 | i | . | .
Cc1ccccc1-c1cc2nc(NCc3ccccc3F)n(C)c(=O)c2s1 | . | . | -10.4 | i | . | .
CC(C)C[C@H]1CNC(=S)N1CC1CCCN1C[C@H](Cc1ccc(O)cc1)N1C[C@H](Cc2ccccc2)N(CC2CCCCC2)C1=S (stereo not given in full) | -13.2 | . | -7.5 | i | . | .
CN(C)N=Nc1ccc(-c2cn(Cc3ccccc3)cn2)cc1 | 1.2 | . | -3.3 | i | i | 0.0
CCCCN1C(=O)C(CC(=O)NC2CCCCC2)CC(C(=O)N(C)C)=C1C (stereo not given) | 3.3 | . | 8.0 | i | . | .
COc1ccc(CN2c3c(Br)cccc3C(=O)CS2(=O)=O)cc1 | -5.7 | . | -10.5 | + | i | 0.3
CC(C)NC(=O)c1cc(C2CCCCN2C(=O)c2cc(C(C)(C)C)nn2C)on1 (stereo not given) | . | . | -11.4 | i | . | .
CCOC(=O)c1sc(Nc2ccc(Br)cc2)nc1C | -20.3 | . | -10.7 | i | . | .
CCOC(=O)c1cc(-c2ccccc2)sc1NC(=S)Nc1cc(C)ccn1 | 3.1 | 1.7 | -1.7 | + | i | 0.0
O=C1CC(c2ccc(Cl)cc2)Oc2ccc(Cl)cc21 (stereo not given) | -8.2 | . | -2.2 | i | . | .
COc1cc2c(cc1OC)C(c1ccc3c(c1)Cc1ccccc1-3)OC(=O)C2 (stereo not given) | . | . | 3.3 | i | . | .
COc1cc(C(=O)OCC(=O)NC2CCCCC2)cc2c1OCCO2 | -3.1 | . | 4.0 | + | i | 0.6
Cc1ccc(CNC(=O)[C@H](C)NC(=O)C2CCN(C(=O)[C@@H]3CCCN3C(=O)OC(C)(C)C)CC2)cc1 | -13.6 | . | -4.1 | + | i | 0.7
O=C(NC(=S)Nc1ccccc1C(=O)O)c1cncc(Br)c1 | -18.0 | . | 5.1 | i | . | .
Cc1ccc(C)c(N=Nc2nc3ccccc3n2C)c1 | -4.3 | 15.5 | -5.0 | + | i | 0.0
CCC(=O)N1CCCC1(C)C(=O)Nc1ccc(C)c(C)c1 (stereo not given) | . | . | 5.2 | i | . | .
SMILES | TLR9-MyD88 block | TLR4-MyD88 BLA | NOD2-RIPK2 inh | Myeloid diff 2 | Myeloid diff | GFP autofluor
c1ccc(COCCCn2cc(-c3ccccc3)nn2)cc1 | -2.5 | . | 2.6 | + | i | 0.3
CCS(=O)(=O)c1ccc2c(c1)N(S(C)(=O)=O)CC(C(=O)NC1CC1)O2 (stereo not given) | -11.9 | 4.6 | -16.4 | + | i | 1.7
CCOC(=O)Cn1cc(/C=C/[N+](=O)[O-])c2ccccc21 | -2.0 | 4.9 | -7.0 | i | . | .
Fc1ccc(C(c2nnnn2C2CCCC2)N2CCN(Cc3ccncc3)CC2)cc1 (stereo not given) | 7.8 | -2.8 | -0.5 | + | i | 0.0
Cc1ccccc1NS(=O)(=O)c1ccc(C(=O)NCc2ccccc2CN2CCCC2)cc1 | 5.6 | . | -3.8 | i | . | .
Cc1ccc(C(C(=O)NC(C)(C)C)N(CC2CCCO2)C(=O)c2csnn2)cc1 (stereo not given) | 4.1 | . | 2.3 | i | . | .
Cn1c(SCC(=O)c2ccccc2)nc2cccnc21 | -3.9 | -4.0 | -0.2 | i | . | .
Cc1cccc(NC(=O)C(=O)NCC2CCCN2S(=O)(=O)c2cccs2)c1 (stereo not given) | -1.6 | . | 1.9 | i | . | .
CC1(C(=O)NS(=O)(=O)c2cccc(F)c2)CCN1C(=O)CC1CCCC1 (stereo not given) | . | . | -11.2 | i | . | .
CC(=O)N1CCN(C(=O)CCc2nc3ccccc3c(=O)[nH]2)CC1 | -10.2 | -7.1 | -7.2 | + | i | 0.0
Clc1ccc2nc(-c3ccc4c(c3)OCO4)cn2c1 | -1.7 | -2.9 | -5.4 | i | i | 0.0
COc1ccccc1NS(=O)(=O)c1ccccc1C#N | 2.9 | -11.6 | 1.6 | i | i | 0.0
CCCCOc1cccc(C2C(C(=O)c3ccc(C)o3)=C(O)C(=O)N2c2nnc(C)s2)c1 (stereo not given) | 1.9 | . | -5.5 | + | i | 1.5
O=C1C(c2ccc(F)cc2)N(Cc2ccc3c(c2)OCO3)C(=O)CN1C1CCCC1 (stereo not given) | -0.1 | 10.4 | 0.1 | i | . | .
CC1=C(C(=O)OCc2ccc3c(c2)OCO3)C(c2ccc(F)cc2)NC(=O)N1 (stereo not given) | 2.2 | 6.9 | -11.8 | + | i | 0.0
CCCC(=O)C1=C(O)C(C(=O)OC)C(C)(C)CC1=Nc1ccccc1 (stereo not given) | -1.9 | 1.1 | -5.9 | i | i | 0.3
Nc1sc(Cc2ccccc2)cc1C(=O)c1c(-c2ccccc2)[nH]c2ccccc12 | . | . | -0.6 | ? | . | .
O=C(NC1CCCCC1)C(CCc1ccccc1)n1c(=O)c(-c2ccccc2)nc2ccccc21 (stereo not given) | . | . | -14.9 | i | . | .
O=[N+]([O-])c1nccn1C1C=CC(O)C(CO)O1 (stereo not given) | . | . | -6.4 | i | . | .
Nc1ccc(-c2nc3ccc(N)cc3[nH]2)cc1 | 3.6 | -23.2 | -0.7 | i | . | .

Screens as filed in PubChem BioAssay.
